Results from PubChem BioAssay.
Activity calls are given as the source filed them.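 The calls were made as follows, unless noted: active = inhibition of the reporter signal at or above 50%; inactive = inhibition below 50%.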

How the values were obtained:
[1] = inhibitors of TNFa-induced NFkB p65 translocation, primary screen, imaging, HUVEC, MLSMR starter and 10KST1 sets (AID 438;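 active = inhibition above 20% together with a positive visual image hit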;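 also: compound added about 3h40 before a 20 min TNFalpha stimulation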;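 as to inhibition: signal is the nuclear over cytoplasmic p65 intensity ratio per well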); settings: HUVEC TNFa-induced p65 nuclear translocation; cell count: measured here: nuclei count (cytotoxicity indicator), at 2.08 µM; inhibition: at 2 µM, stronger effect = higher value, 0% TNFa-plus-vehicle, 100% no-TNFa wells
[2] = reduction of polyQ htt aggregates in cells – imaging, exon1htt(103Q)mCFP cells, high-content imaging, primary screen (AID 483;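 active = visual image review flags a hit and inhibition of aggregation exceeds 20%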;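 also: compound exposure lasted 3 days before fixation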;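 as to nuclei count: percent of the per-plate median nuclei count of sample wells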); settings: exon1htt(103Q)mCFP cell line, aggregate imaging, at 2 µM; inhibition of aggregation: stronger effect = higher value; nuclei count: measured here: cell count, toxicity
[3] = endothelial E-selectin expression blockers – imaging, HUVEC, immunofluorescence, MLSMR starter and 10KST1 sets, primary screen (AID 487;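 active = visually confirmed hit in the image check and inhibition above 20%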;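 as to inhibition: signal is fraction of cell area covered by stained E-selectin grains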;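 as to nuclei count: 100% = median nuclei count of all wells on the same plate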); settings: HUVEC TNFalpha-induced E-selectin immunofluorescence imaging, at 2 µM; inhibition: stronger effect = higher value; nuclei count: measured here: cell number, toxicity
[4] = target: Voltage-gated potassium channel subunit beta-2 (Rattus norvegicus) (UniProt P62483); assay: inhibitors of rat Kvbeta2 reductase activity – biochemical, NADPH fluorescence, primary screen (AID 622;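 active = fluorescence slope higher than the sample average by over 3 SD, cut at about -0.22 in these data, passing the limit was not always enough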;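 also: slope of raw intensity against log time taken from 70 to 1610 s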); settings: recombinant KvBeta, 4-cyanobenzaldehyde reduction, at 10 µM, stronger effect = higher value
[5] = target: Voltage-gated potassium channel subunit beta-2 (Rattus norvegicus) (UniProt P62483); assay: enhancers of rat Kvbeta2 NADPH turnover – biochemical, NADPH fluorescence, primary screen (AID 623;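 active = NADPH fluorescence slope more negative than the mean of all samples by about 3 SD, 99.7% confidence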;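 also: fluorescence intensity change per second fitted from 20 to 320 s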); settings: Recombinant KvBeta, NADPH fluorescence decrease slope, 10 min; at 10 µM; stronger effect = lower value
[6] = target: Alpha-2C adrenergic receptor (Homo sapiens) (UniProt P18825); assay: compounds altering alpha2C-coupled GIRK flux – cell-based, HEK293 alpha2C/GIRK1/2, thallium flux, primary screen (AID 624;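 active = fluorescence slope after compound addition differing from the mean of all screened samples at 99.7% confidence, in either direction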;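 also: slope of fluorescence ratio to pre-addition baseline per second over 15 to 24 s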); settings: thallium flux BTC fluorescence, at 10 µM, actives lie on both sides
[7] = blockers of RIG-like receptor reporter activation – cell-based, Sendai virus stimulus, luciferase, 10K MLSCN set, TLR/RLR signaling modifier project, primary screen (AID 602276;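 active = inhibition at or above 50% at 10 µM; inactive = inhibition below 50%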;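 also: firefly luciferase from ISG56 promoter only with Renilla not read in this screen; 0% = Sendai virus plus DMSO and 100% = medium plus DMSO without virus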); settings: HEK293 RL24 IRF3 luciferase reporter, at 10 µM, stronger effect = higher value
[8] = TLR3 IRF3 reporter activation blockers – cell-based, poly I:C stimulus, luciferase, 10K MLSCN set, primary screen (AID 602277); settings: HEK293-TLR3 RL24 IRF3 luciferase reporter, at 10 µM, stronger effect = higher value

Alpha-2C adrenergic receptor (Homo sapiens), sequence (P18825 whole entry, looked up): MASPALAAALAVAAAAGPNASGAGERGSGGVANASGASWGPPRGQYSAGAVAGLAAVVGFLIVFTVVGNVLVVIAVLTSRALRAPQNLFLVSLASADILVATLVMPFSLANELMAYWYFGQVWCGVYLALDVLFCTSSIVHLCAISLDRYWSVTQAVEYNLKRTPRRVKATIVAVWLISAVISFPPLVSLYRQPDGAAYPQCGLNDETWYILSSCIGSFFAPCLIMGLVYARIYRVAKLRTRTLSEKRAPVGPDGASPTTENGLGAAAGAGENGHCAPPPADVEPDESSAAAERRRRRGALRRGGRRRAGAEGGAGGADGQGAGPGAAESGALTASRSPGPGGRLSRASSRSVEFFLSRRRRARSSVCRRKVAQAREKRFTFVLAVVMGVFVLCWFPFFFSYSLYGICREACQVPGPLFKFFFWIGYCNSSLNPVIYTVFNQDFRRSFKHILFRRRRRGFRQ
Voltage-gated potassium channel subunit beta-2 (Rattus norvegicus), sequence (P62483 whole entry, looked up): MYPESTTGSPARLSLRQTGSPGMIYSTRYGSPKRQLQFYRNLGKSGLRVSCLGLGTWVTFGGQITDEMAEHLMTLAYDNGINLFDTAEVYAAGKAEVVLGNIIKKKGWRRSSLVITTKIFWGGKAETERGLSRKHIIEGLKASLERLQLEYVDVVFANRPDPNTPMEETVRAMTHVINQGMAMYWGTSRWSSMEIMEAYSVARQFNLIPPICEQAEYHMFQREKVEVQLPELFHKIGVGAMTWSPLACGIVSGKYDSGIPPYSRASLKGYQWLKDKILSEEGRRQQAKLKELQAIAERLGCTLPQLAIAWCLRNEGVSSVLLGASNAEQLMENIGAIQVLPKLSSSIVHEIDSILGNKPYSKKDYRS

Row | SMILES | cell count [1] | inhibition [1] | inhibition of aggregation [2] | nuclei count [2] [%] | inhibition [3] | nuclei count [3] [%] | fluorescence slope [4] | NADPH fluorescence slope [5] | slope [6] | inhibition [7] | inhibition [8]
1 | CCOC(=O)N1CCN(CC(=O)Nc2cc(C)nn2-c2nc3ccccc3s2)CC1 | 859 | 9.9% (inactive) | -38.2% (inactive) | 101 | -132% (inactive) | 122 | -0.609 (inactive) | 2.4e-05 (inactive) | 0.00559 (inactive) | 13.7% (inactive) | 27.3% (inactive)
2 | CCS(=O)(=O)NCCc1cc2c(OC)ccc(OC)c2[nH]c1=O | 349 | -15.2% (inactive) | 12.1% (inactive) | 83.7 | 38.9% (inactive) | 95.1 | -0.488 (inactive) | -3.1e-05 (inactive) | 0.00489 (inactive) | 16.6% (inactive) | 26.4% (inactive)
3 | O=C(COc1ccccc1F)NC1CC1 | 235 | -13% (inactive) | 14.4% (inactive) | 92.8 | 19.9% (inactive) | 100 | -0.395 (inactive) | -4.8e-05 (inactive) | 0.0037 (inactive) | -0.955% (inactive) | 11% (inactive)
4 | CCOc1cc(NC(=O)c2ccco2)c(OCC)cc1NC(=O)CCc1ccc(OC)cc1 | 630 | -0.7% (inactive) | -13.7% (inactive) | 109 | 23.6% (inactive) | 102 | -0.513 (inactive) | -6.7e-06 (inactive) | 0.00426 (inactive) | -0.546% (inactive) | -4.67% (inactive)
5 | CCn1c(=O)c(C(=O)NCc2ccc(OC)cc2)c(O)c2ccccc21 | 685 | 12.5% (inactive) | 0.6% (inactive) | 101 | 33.9% (inactive) | 101 | -0.353 (inactive) | -2.5e-05 (inactive) | 0.00899 (inactive) | 14.7% (inactive) | 16.2% (inactive)
6 | Cc1ccc(C(=O)CC2(O)C(=O)N(CN3CCOCC3)c3ccccc32)cc1 (stereo not drawn) | 396 | -8.1% (inactive) | -5.7% (inactive) | 103 | -52.9% (inactive) | 99.1 | -0.367 (inactive) | 8.1e-06 (inactive) | 0.00346 (inactive) | -4.62% (inactive) | 5.37% (inactive)
7 | Cn1c(=O)c2c(nc(-n3ccnc3)n2C)n(C)c1=O | 311 | -8.5% (inactive) | 14.2% (inactive) | 85.8 | -22.1% (inactive) | 104 | -0.362 (inactive) | 8.4e-06 (inactive) | 0.00573 (inactive) | 15.7% (inactive) | 17.1% (inactive)
8 | Cc1ccc(Nc2nc(CSc3nnc(-c4cccs4)o3)cs2)cc1 | 444 | -0.2% (inactive) | 31.6% (inactive) | 110 | 16.3% (inactive) | 113 | -0.408 (inactive) | -1.4e-05 (inactive) | 0.00487 (inactive) | -22% (inactive) | -60.6% (inactive)
9 | O=C(COc1ccc(S(=O)(=O)NC2CCCCC2)cc1Cl)NCC1CCCO1 (stereo not drawn) | 310 | -13.4% (inactive) | -14.2% (inactive) | 124 | -111% (inactive) | 95.6 | -0.415 (inactive) | -1.9e-05 (inactive) | 0.00646 (inactive) | 3.07% (inactive) | 9.97% (inactive)
10 | Cc1ccc(N(C(C)C(=O)Nc2ccc(S(=O)(=O)N3CCOCC3)cc2)S(C)(=O)=O)cc1 (stereo not drawn) | 522 | -7.3% (inactive) | 23.8% (inactive) | 68.3 | -0.3% (inactive) | 92.3 | -0.518 (inactive) | -1.3e-05 (inactive) | 0.00486 (inactive) | 5.72% (inactive) | 10.8% (inactive)
11 | CSCCC(NC(=O)c1occc1C)C(=O)O (stereo not drawn) | 361 | 4% (inactive) | -17.4% (inactive) | 108 | -91.1% (inactive) | 149 | -0.351 (inactive) | -6.3e-05 (inactive) | 0.00359 (inactive) | 7.31% (inactive) | 21.8% (inactive)
12 | CCCn1c(OC)nc2c1c(=O)n(C)c(=O)n2C | 660 | -3.7% (inactive) | 2.9% (inactive) | 104 | -34.6% (inactive) | 124 | -0.426 (inactive) | -5.4e-05 (inactive) | 0.00615 (inactive) | 15.2% (inactive) | 33.4% (inactive)
13 | Cc1cc2c(cc1C)-c1nnnn1C(C)(C)C2 | 655 | 2.4% (inactive) | 13.2% (inactive) | 91.6 | 67.5% (active) | 88.2 | -0.421 (inactive) | -3e-05 (inactive) | 0.00748 (inactive) | -16.2% (inactive) | 82.3% (active)
14 | O=C(CC1CCS(=O)(=O)C1)Nc1ccc[nH]c1=O (stereo not drawn) | 475 | -4.7% (inactive) | -4.6% (inactive) | 63.8 | 42.5% (inactive) | 49 | -0.41 (inactive) | -6.4e-05 (inactive) | 0.0024 (inactive) | 16.2% (inactive) | 8.75% (inactive)
15 | Cc1nc2ccc(CCO)cc2s1 | 419 | 8% (inactive) | 2.9% (inactive) | 93.2 | -162% (inactive) | 112 | -0.652 (inactive) | 3.1e-05 (inactive) | 0.00546 (inactive) | 5.43% (inactive) | 4.05% (inactive)
16 | Cc1cc(Nc2ccccc2N2CCOCC2)n2ncnc2n1 | 226 | 2% (inactive) | 13.7% (inactive) | 89 | -16.1% (inactive) | 97 | -0.588 (inactive) | 7.3e-06 (inactive) | 0.00567 (inactive) | 21.9% (inactive) | 44.1% (inactive)
17 | Cc1csc(SCCn2c(N3CCCC3)nc3c2c(=O)[nH]c(=O)n3C)n1 | 445 | 53.9% (active) | -7.1% (inactive) | 110 | -26.1% (inactive) | 127 | -0.38 (inactive) | -3.1e-05 (inactive) | 0.00532 (inactive) | 1.74% (inactive) | 16.5% (inactive)
18 | O=C(NCc1ccco1)c1ccc2c(=O)n(CC3CCCO3)c(=S)[nH]c2c1 (stereo not drawn) | 318 | -2.6% (inactive) | -6.3% (inactive) | 120 | -7.4% (inactive) | 101 | -0.501 (inactive) | -2.2e-05 (inactive) | 0.00599 (inactive) | 9.53% (inactive) | 15.2% (inactive)
19 | O=C(CSc1nnc(-c2ccco2)n1-c1ccccc1)N1CCN(C(=O)c2ccco2)CC1 | 537 | -7.8% (inactive) | 27.8% (active) | 59.4 | 0.8% (inactive) | 116 | -0.474 (inactive) | -1.7e-05 (inactive) | 0.00672 (inactive) | 11.5% (inactive) | 31.2% (inactive)
20 | CCOC(=O)CSc1nnc(-c2ccc(NS(=O)(=O)c3ccc(C)cc3)cc2)o1 | 813 | -6.7% (inactive) | -0.7% (inactive) | 98.9 | -37.7% (inactive) | 108 | -0.433 (inactive) | -4.4e-05 (inactive) | 0.00389 (inactive) | 8.31% (inactive) | 29.4% (inactive)
21 | CCCN(Cc1cc2cc(C)ccc2[nH]c1=O)C(=O)c1cccc(OC)c1 | 594 | 8.2% (inactive) | -3.9% (inactive) | 101 | -74% (inactive) | 107 | -0.506 (inactive) | -5.1e-05 (inactive) | 0.00579 (inactive) | 10.4% (inactive) | 10.9% (inactive)
22 | CCOC(=O)c1cc2cc(F)ccc2nc1C | 646 | 4.9% (inactive) | 13.9% (inactive) | 106 | -7% (inactive) | 118 | -0.612 (inactive) | -2.7e-05 (inactive) | 0.00327 (inactive) | -17.9% (inactive) | -45.1% (inactive)
23 | COc1cc2c(=O)n(Cc3ccccc3)c(=O)n(CC(=O)NCc3ccco3)c2cc1OC | 358 | 3.5% (inactive) | -3.1% (inactive) | 107 | -319% (inactive) | 109 | -0.37 (inactive) | 9e-06 (inactive) | 0.0075 (inactive) | 23.8% (inactive) | 21.5% (inactive)
24 | COc1ccc(C(=O)NCCSc2ccccn2)cc1 | 778 | 4.4% (inactive) | 3.3% (inactive) | 101 | 48% (inactive) | 95 | -0.478 (inactive) | -6.9e-05 (inactive) | 0.00549 (inactive) | -6.19% (inactive) | -64.3% (inactive)
25 | COc1ccccc1CNC(=O)C1CCCN(S(=O)(=O)c2cnc[nH]2)C1 (stereo not drawn) | 443 | 49.5% (active) | 27.9% (inactive) | 87.1 | -59.5% (inactive) | 103 | -0.558 (inactive) | 7.1e-07 (inactive) | 0.00747 (inactive) | -5.95% (inactive) | 0.0501% (inactive)
26 | CC(=O)NC(CCS(C)(=O)=O)C(=O)Nc1cccc2ccccc12 (stereo not drawn) | 667 | 3.9% (inactive) | 18.3% (inactive) | 100 | -7.5% (inactive) | 108 | -0.564 (inactive) | -3.4e-05 (inactive) | 0.006 (inactive) | 1.24% (inactive) | 31.9% (inactive)
27 | COc1cc(C(=O)Nc2cccc(-c3nc4cc(C)ccc4o3)c2)cc(OC)c1OC | 507 | 7% (inactive) | -1.2% (inactive) | 90.7 | -126% (inactive) | 126 | -0.582 (inactive) | -3.2e-05 (inactive) | 0.0093 (inactive) | 0.465% (inactive) | -22.5% (inactive)
28 | CCn1c(=O)c2cc(S(=O)(=O)NCc3ccccc3)ccc2n(CC)c1=O | 404 | -2.3% (inactive) | -3.8% (inactive) | 104 | 0.2% (inactive) | 126 | -0.573 (inactive) | 1.7e-05 (inactive) | 0.00625 (inactive) | 11.6% (inactive) | 3.23% (inactive)
